Results on 60 compounds are retold here after PubChem BioAssay AID504832 (National Center for Advancing Translational Sciences (NCATS), 2011).

Molecules are shown by their SMILES. Hit rate of the full screen: of about 310,000 compounds, about 18,000 (5.8%) were called active. Roughly 22% stayed inconclusive and do not appear here. Calls follow the shape of the dose curve; as a rule, active = well fitted inhibition curve with a large enough effect; inconclusive = small, poorly fitted or top-dose-only effect, or another doubt; inactive = no such curve, though single readings can be large or run the other way. The entries come from a sample that favours actives as a whole. Where a call stands in place of a potency, no number is given.
Potency is read from the fitted curve at half-maximal effect.

This assay can be described thus: Primary qHTS for delayed death inhibitors of the malarial parasite plastid, 48 hour incubation. The settings on record: P. falciparum luciferase growth in erythrocytes; series mostly up to 28.7 µM. The procedure, abridged:
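Here the parasites carry a stable luciferase gene and grow inside erythrocytes in Albumax-based RPMI medium with compound for one erythrocytic cycle. Activity is scored as loss of luminescent signal.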
In general terms: qHTS replaces the single test concentration by a dilution series.
On to `CCOC(=O)N/N=C/c1cccnc1`, for which the Potency result is “inactive”.

In the case of `CC(=O)c1cccc(NC(=S)N2CCCC2)c1`, the Potency entry was “inactive”.

Consider `CC1C(=O)Nc2ccccc2N1C(=O)c1ccc(F)cc1F` (stereo not given), for which the Potency entry was “inactive”.

For `COc1ccc2c(C(=O)c3ccc(C)cc3)n(CCC(N)=O)[n+]([O-])c2c1`, the Potency entry was “inactive”.

As for `Cc1ccc(C(=O)N/C(=C\c2cn(S(=O)(=O)N(C)C)c3ccccc23)C(=O)N2CCCC2)cc1`, the Potency is 10.4 µM (active).

Take `O=C(NCc1ccncc1)NC12CC3CC(CC(C3)C1)C2`: the Potency result is “inactive”.

As to `CCCOC1CCCN(C(=O)c2cc(COc3cncc(Cl)c3)on2)C1` (stereo not given), the Potency result is “inactive”.

Turning to `COc1cccc(OCc2nnc3n2N=C(c2ccccc2)C(CC(=O)O)S3)c1` (stereo not given), the Potency entry is “inactive”.

For the compound `Cc1ccc(NC(=O)Cn2nnc(C(=O)NCc3ccco3)c2N)c(C)c1`, the Potency entry is “inactive”.

As for `CC(CC(=O)O)C(=O)c1ccc(Cl)c([N+](=O)[O-])c1` (stereo not given), the Potency result was “inactive”.

In the case of `Cc1ccc(OCc2nc3ccccc3n2C)cc1`, the Potency result is “inactive”.

In the case of `COc1ccc(C(CCN(Cc2ccc(OC)c(OC)c2)C(=O)CCl)c2ccccc2)cc1` (stereo not given), the Potency is 2.94 µM (active).

In the case of `CC(Sc1nnc(COc2ccccc2)n1-c1ccccc1)C(=O)O` (stereo not given), the Potency entry was “inactive”.

Regarding `CC(C)C[C@H](NC(=O)[C@@H]1O[C@H]1C(=O)O)C(=O)NCCCCN=C(N)N`, the Potency is 11.7 µM (active).

`COC(=O)/C=C/C(=O)NCc1ccco1`: the Potency entry is “inactive”.

In the case of `O=C(NC1CCCCC1)n1c(=O)oc2cc(S(=O)(=O)N3CCCCC3)ccc21`, the Potency result was “inactive”.

Regarding `O=C(NC1CCc2ccccc21)C12CN(Cc3ccccc3)CC1C(c1cccc([N+](=O)[O-])c1)=NO2` (stereo not given), the Potency was 3.7 µM (active).

Consider `O=C(COC(=O)c1ncc(Cl)c(Cl)c1Cl)NCc1ccccc1`, for which the Potency entry was “inactive”.

For the compound `Cc1ccccc1NC(=O)Cn1cc(C(=O)C2CC2)c2ccccc21`, the Potency result is “inactive”.

With `CC(C)CC(=O)Nc1ccc(Cc2ccncc2)cc1`, the Potency entry was “inactive”.

In the case of `CCN1C(=S)N[C@@H](CCc2ccccc2)[C@H](C(=O)OC)[C@H]1C`, the Potency result was “inactive”.

For the compound `C[C@]12CC[C@@H]3c4ccc(O)cc4C[C@@H](CCCCCCCCCS(=O)CCCC(F)(F)C(F)(F)F)C3[C@@H]1CC[C@@H]2O` (stereo not given in full), the Potency is 9.53 µM (active).

`O=C(NNC(=O)C1CCN(c2ncccn2)CC1)c1ccccc1`: the Potency result is “inactive”.

For `CCc1c(C)nc(N)n2c(SCC(=O)NC3CCCCC3)nnc12`, the Potency result is “inactive”.

With `CNCC[C@H](Oc1ccc(C(F)(F)F)cc1)c1ccccc1`, the Potency was 10.4 µM (active).

For `COC(=O)c1ccc(/C=N/NC(=O)C(=O)N2CCCCCC2)cc1`, the Potency result is “inactive”.

Turning to `COCCCN1C(=O)c2ccc(C(=O)OCC(=O)NCc3ccccc3OC)cc2C1=O`, the Potency result was “inactive”.

Consider `Cc1cc(=O)oc2cc(OCC(=O)N3CCN(c4ccc(F)cc4)CC3)c(Cl)cc12`, for which the Potency entry is “inactive”.

As to `CCN(CC)Cc1c(C(=O)OC)nnn1-c1nonc1N`, the Potency result is “inactive”.

Regarding `COc1ccc(/C=N/OCc2ccccc2C#N)c(OC)c1`, the Potency entry is “inactive”.

As to `N=c1n(CCc2ccccc2)c2ccccc2n1Cc1ccccc1F`, the Potency was 9.28 µM (active).

As to `C[C@H](OC(=O)n1ccnc1)[C@@H]1O[C@@]2(C)CCC[C@@H]1O2`, the Potency result is “inactive”.

`CNC(=O)c1sc(Nc2ccc(OCc3ccccc3)cc2)nc1C`: the Potency entry is “inactive”.

With `CCC(C(=O)OCCN(CC)CC)c1ccccc1` (stereo not given), the Potency entry was “inactive”.

As to `O=C(CCNS(=O)(=O)c1ccccc1C(F)(F)F)Nc1ccncc1`, the Potency entry was “inactive”.

Regarding `O=C(Nc1ccncc1)Nc1ccc(F)cc1`, the Potency is 6.57 µM (active).

For `Cc1ccc(C(=O)N/C(=C/c2cccs2)C(=O)N2CCCCC2)cc1`, the Potency entry is “inactive”.

In the case of `NC(N)=N/N=C/c1ccc(Cl)c([N+](=O)[O-])c1`, the Potency is 1.47 µM (active).

For the compound `Cc1ccc(-c2nc(CS(=O)(=O)CC(=O)NCc3ccc4c(c3)OCO4)c(C)o2)cc1`, the Potency result is “inactive”.

For `Brc1ccccc1C1Nc2cccc3cccc(c23)N1`, the Potency is 13.1 µM (active).

Turning to `COc1cccc(CNS(=O)(=O)c2ccc3c(c2)N(C(C)=O)CCS3)c1`, the Potency entry was “inactive”.

`Cc1ccc2c(c1)N(C(=O)CCC(=O)NCc1cccnc1)CCO2`: the Potency entry was “inactive”.

Regarding `Cc1ccc(S(=O)(=O)N(Cc2cc3ccccc3[nH]c2=O)CC2CCCO2)cc1` (stereo not given), the Potency result was “inactive”.

For the compound `CC1CCN(C(=O)c2ccccc2NC(=O)Cc2ccccc2)CC1`, the Potency result was “inactive”.

`CC(=O)c1cc(-c2ccccc2)n(CC(=O)NC2CCCCC2)c1C`: the Potency entry was “inactive”.

For `O=C(CCc1ccccc1)Nc1ccnn1C1CCN(Cc2ccc(OCCO)cc2)CC1`, the Potency result was “inactive”.

On to `S=C(NCc1ccc(Cl)cc1)NC12CC3CC(CC(C3)C1)C2`, for which the Potency is 11.7 µM (active).

On to `CCCn1cc(S(=O)(=O)c2ccc(C)cc2)c(=O)c2cc(OCC)ccc21`, for which the Potency result is “inactive”.

For `O=C(CN1C(=O)NC2(CCOc3ccccc32)C1=O)NCc1ccc(F)cc1` (stereo not given), the Potency result was “inactive”.

As to `Cc1ccc(-c2noc(CNC(=O)c3ccoc3C)n2)cc1`, the Potency result was “inactive”.

For `O=C(Nc1cccc(Cl)c1)OCc1ccccn1`, the Potency entry was “inactive”.

On to `CCN(CC(=O)Nc1c(F)cccc1F)C(=O)C1CCC1`, for which the Potency entry was “inactive”.

Regarding `Cc1cc(C(=O)COc2ccccc2Cl)c(C)n1C1CC1`, the Potency result is “inactive”.

For the compound `Cc1cccc(CN2CCC(n3nccc3NC(=O)c3ccccc3C)CC2)n1`, the Potency entry is “inactive”.

As for `CC1CC(C)CN(c2ccc(S(=O)(=O)N3CCOCC3)cc2)C1` (stereo not given), the Potency entry was “inactive”.

In the case of `CCOc1ccc2[nH]c(=O)c(CN(CCCO)C(C)=O)cc2c1`, the Potency entry is “inactive”.

In the case of `CC(C)n1c(=O)[nH]c2cc(C(=O)Nc3ccccc3)ccc21`, the Potency entry is “inactive”.

For `CC(=O)Nc1ccc(S(=O)(=O)Nc2cc(C)cn(Cc3ccc(C)cc3)c2=O)cc1`, the Potency result is “inactive”.

In the case of `Nc1ccc(C(=O)N2CCN(S(=O)(=O)c3ccc(Cl)cc3)CC2)cc1[N+](=O)[O-]`, the Potency was 13.1 µM (active).

For the compound `CN1C(=O)C(CC(=O)Nc2ccccc2)S/C1=N/c1nccs1` (stereo not given), the Potency entry is “inactive”.
